Data as given in PubChem BioAssay (NCATS).
Values joined by “and” are separate entries in the source; they are usually repeats but may differ in a detail not shown here. Equal entries are not always repeated. Records with an inconclusive call do not appear. Some compounds were tested as several samples or in several runs, with calls that do not always agree. Active and inactive are the calls of the source. Unless noted, calls follow the shape of the dose curve; as a rule, active = well fitted curve in the direction sought with a large enough effect; inconclusive = small, poorly fitted or top-dose-only effect, or another doubt; inactive = no such curve, though single readings can be large; an effect the other way counts as inactive or inconclusive.

Columns and labels:
[1] = qHTS to identify inhibitors of the type 1 interferon - major histocompatibility complex class I in skeletal muscle: primary screen against the NCATS Mechanism Interrogation Plate v5.0 (MIPE) Libary (AID 1347411); conditions: iHSKM cells + IFN-b, HiBiT-tagged MHC-I luminescence, 24 h; series mostly up to 45.8 µM
Procedure, shortened: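 Immortalized human myoblasts (C25cl48) with HiBit knocked into endogenous HLA-B*08:01 were stimulated with 4 ng/ml IFN-beta and given compounds in 11-point 1:3 titration from 46 uM. After 24 h at 37 C, lytic HiBiT luminescence was read.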

[2] = biological target: Calcium and integrin-binding protein 1 (Homo sapiens) (UniProt Q99828); assay: Primary qHTS for Identification of Calcium Integrin Binding Protein 1 (CIB1) Competitor (AID 1508620); conditions: CIB1-GST / FITC-alphaIIb peptide fluorescence polarization; series mostly up to 57.7 µM
Procedure, shortened: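 CIB1-GST (1 uM final) and compound incubated 15 min at room temperature before adding FITC-alphaIIb peptide tracer (100 nM final). Competition for binding read by fluorescence polarization (ex 480, em 540) after another 15 min at room temperature.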

[3] = Primary qHTS for inhibitors of nuclear receptor binding SET domain protein 2 (NSD2) in an isogenic RCH-ACV NSD2 p.E1099K mutant (9B) (AID 1645876); conditions: RCH-ACV NSD2 E1099K (9B) viability, CellTiter-Glo, 72 h; series mostly up to 44.9 µM
[4] = Primary qHTS for inhibitors of nuclear receptor binding SET domain protein 2 (NSD2) in an RCH-ACV wild type WT cells (2C) (AID 1645877); conditions: RCH-ACV NSD2 WT (2C) viability, CellTiter-Glo, 72 h; series mostly up to 44.9 µM
[5] = biological target: Cytochrome P450 2D6 (Homo sapiens) (UniProt P10635); assay: Cytochrome P450 family 2 subfamily D member 6 (CYP2D6) small molecule antagonists: luciferase biochemical (cell-free) qHTS assay (AID 1645840; active = well fitted curve in the direction sought with a large enough effect in the repeat runs; an effect the other way counts as inactive or inconclusive); conditions: P450-Glo CYP2D6 enzyme, luciferin luminescence, 1 h; series mostly up to 57.4 µM
Procedure, shortened: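 P450-Glo luminescent screen: recombinant CYP2D6 enzyme–proluciferin substrate mix preincubated with compound 10 min at room temperature, then NADPH regeneration added for 1 h at room temperature. Detection reagent added for 20 min; luciferin light read as relative luminescence units.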

[6] = qHTS for Activators of p53 Stress Response Pathway screened against the NCATS CANVASS Library (AID 1347388); conditions: p53RE-bla HCT-116, beta-lactamase reporter, 16 h; series mostly up to 46.1 µM
Procedure, shortened: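 Beta-lactamase reporter driven by p53 response elements in HCT-116 cells, read as the 460 nm/530 nm emission ratio after CCF4 loading, following 16 h of exposure to an 11-point series. Cell viability was measured in the same wells by CellTiter-Glo luminescence.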

[7] = qHTS assay for small molecule disruptors of mitochondrial membrane potential screened against the NCATS CANVASS Library (AID 1347389); conditions: HepG2 mitochondrial membrane potential, m-MPI red/green ratio, 1.5 h; series mostly up to 46.1 µM
Procedure, shortened: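 HepG2 cells (2,000/well) plated overnight, then exposed to compounds in 11-point qHTS series for 1 h at 37C before 30 min Mito-MPS dye; depolarization read as fall in red aggregate (590 nm) to green monomer (535 nm) fluorescence.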

[8] = Secretion counterscreen for inhibitors of the SERCaMP assay screened against the NCATS CANVASS Library (AID 1347390); conditions: SH-SY5Y constitutive GLuc secretion, luminescence, 20 h; series mostly up to 76.6 µM
Procedure, shortened: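 Counterscreen for secretory-pathway interference: after 4 h attachment, SH-SY5Y-GLuc cells were exposed 20 hours to compounds (final 0.001 - 77 uM), then coelenterazine added and GLuc luminescence recorded; Brefeldin A served as control.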

[9] = qHTS for activators of dead-cell proteases activity screened against the NCATS CANVASS Library (AID 1347392); conditions: HepG2 cytotoxicity, dead-cell protease luminescence, 5 h; series mostly up to 46.1 µM
Procedure, shortened: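 Compounds are pin-transferred onto attached HepG2 cells, giving 11 final concentrations. After 5 h at 37C, AAF-aminoluciferin reagent is added and luminescence is recorded at room temperature.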

[10] = qHTS for inhibitors of ER calcium dysfunction: SERCaMP assay screened against the NCATS CANVASS Library (AID 1347393); conditions: SH-SY5Y GLuc-SERCaMP (Gaussia luciferase released on ER calcium loss) secretion, thapsigargin, luminescence; series mostly up to 76.6 µM
Procedure, shortened: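 Thapsigargin-induced ER calcium depletion drives GLuc-SERCaMP secretion from SH-SY5Y cells; compounds given 16 h beforehand were scored by lowered coelenterazine luminescence after 4 h challenge.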

[11] = Vero-766 cells viability qHTS against the NCATS CANVASS Library: Counterscreen for Zika virus inhibition assay (AID 1347394); conditions: Vero 766 viability, CellTiter-Glo luminescence, 72 h; series mostly up to 46.1 µM
Procedure, shortened: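 CellTiter Glo luminescence measured cytotoxicity after 72 h at 37C in uninfected Vero 766 cells, plated at 1000 cells/well. Compounds were applied in an 11-point series. Wells without cells defined 100% inhibition.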

[12] = qHTS for inhibitors of Wild type Zika virus screened against the NCATS CANVASS Library (AID 1347396); conditions: Vero cells, Zika virus CPE, CellTiter-Glo, 72 h; series mostly up to 91 µM
Procedure, shortened: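 Vero 766 (African green monkey) cells, 1000 per well, attached overnight, then compounds were added in an 11-point series before wild-type Zika virus infection. After 72 h at 37C, cell viability was read as CellTiter Glo luminescence.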

[13] = Viability qHTS for inhibitors of the SERCaMP assay screened against the NCATS CANVASS Library (AID 1347400); conditions: SH-SY5Y SERCaMP cells viability, CellTiter-Glo, 48 h; series mostly up to 92.2 µM
Procedure, shortened: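 SH-SY5Y-GLuc SERCaMP MJH297-derived cells, 1000/well, plated 4 h, then exposed to compounds in an 11-point qHTS series for 48 h at 37C. Viability read as CellTiter-Glo luminescence.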

[14] = Redox Reaction Profiling qHTS: Assay Interference Panel against the NCATS CANVASS Library (AID 1347401); conditions: resazurin-DTT redox cycling, fluorescence, 15 min; series mostly up to 57.1 µM
Procedure, shortened: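 Cell-free redox surrogate: 5 uM resazurin + 200 uM DTT, 50 mM HEPES pH 7.3/50 mM NaCl; cpds pinned, 11-pt qHTS; Ex525/Em598 read t0 and t=15 min, dark.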

[15] = biological target: Cytochrome P450 2C9 (Homo sapiens) (UniProt P11712); assay: Cytochrome P450 family 2 subfamily C member 9 (CYP2C9) small molecule antagonists: luciferase biochemical (cell-free) qHTS assay (AID 1645842; active = well fitted curve in the direction sought with a large enough effect in the repeat runs; an effect the other way counts as inactive or inconclusive); conditions: P450-Glo CYP2C9 enzyme assay, luciferin luminescence; series mostly up to 57.4 µM
Procedure, shortened: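 Luminescence, after 20 min with luciferin detection reagent, reflected CYP2C9 turnover during a 1 h NADPH-driven reaction at 37C. Enzyme-substrate mix contained 0.4% bovine serum albumin and was preincubated with compound 10 min at room temperature.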

[16] = qHTS for activators of Nrf2/ARE signaling pathway screened against the NCATS CANVASS Library (AID 1347391); conditions: ARE-bla HepG2, beta-lactamase reporter, 16 h; series mostly up to 91.4 µM
Procedure, shortened: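 ARE-bla HepG2 beta-lactamase reporter cells exposed to compounds for 16 h at 37C; CCF4 substrate 2 h, fluorescence at ex 405 nm, em 460/530 nm. Viability by CellTiter-Glo luminescence.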

[17] = biological target: Calcium and integrin-binding protein 1 (Homo sapiens) (UniProt Q99828); assay: Confirmatory qHTS for Identification of Calcium Integrin Binding Protein 1 (CIB1) Competitor (AID 1508617); conditions: CIB1 binding competition assay, biochemical qHTS
Procedure, shortened: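 FP competition: CIB1-GST (1 uM final) in 5 mM HEPES pH 7.4, 125 mM NaCl, 5 mM CaCl2, 0.01% Tween20 preincubated 15 min RT with compounds (up to 114 uM), then FITC-alphaIIb peptide (100 nM), 15 min RT; Ex 480/Em 540.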

Chain of Cytochrome P450 2D6 (Homo sapiens) (P10635 whole entry, looked up): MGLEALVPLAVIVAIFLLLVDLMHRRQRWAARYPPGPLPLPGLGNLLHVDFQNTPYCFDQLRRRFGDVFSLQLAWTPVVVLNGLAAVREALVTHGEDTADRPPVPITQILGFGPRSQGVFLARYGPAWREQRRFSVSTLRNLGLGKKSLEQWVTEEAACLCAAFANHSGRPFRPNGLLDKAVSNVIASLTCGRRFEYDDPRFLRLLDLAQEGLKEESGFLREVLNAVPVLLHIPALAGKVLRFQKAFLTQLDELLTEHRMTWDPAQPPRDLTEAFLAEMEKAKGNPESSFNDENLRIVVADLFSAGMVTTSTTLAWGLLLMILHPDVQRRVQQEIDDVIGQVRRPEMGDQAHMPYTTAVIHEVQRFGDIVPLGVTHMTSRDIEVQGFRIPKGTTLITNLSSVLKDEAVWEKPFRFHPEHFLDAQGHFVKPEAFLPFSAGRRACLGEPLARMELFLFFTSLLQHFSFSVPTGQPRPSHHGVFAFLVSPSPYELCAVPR
Chain of Calcium and integrin-binding protein 1 (Homo sapiens) (Q99828 whole entry, looked up): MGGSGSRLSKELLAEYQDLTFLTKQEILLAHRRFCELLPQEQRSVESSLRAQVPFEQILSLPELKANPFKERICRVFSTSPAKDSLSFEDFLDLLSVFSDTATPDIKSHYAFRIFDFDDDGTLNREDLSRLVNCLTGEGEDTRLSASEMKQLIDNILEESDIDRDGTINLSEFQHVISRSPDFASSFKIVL
Chain of Cytochrome P450 2C9 (Homo sapiens) (P11712 whole entry, looked up): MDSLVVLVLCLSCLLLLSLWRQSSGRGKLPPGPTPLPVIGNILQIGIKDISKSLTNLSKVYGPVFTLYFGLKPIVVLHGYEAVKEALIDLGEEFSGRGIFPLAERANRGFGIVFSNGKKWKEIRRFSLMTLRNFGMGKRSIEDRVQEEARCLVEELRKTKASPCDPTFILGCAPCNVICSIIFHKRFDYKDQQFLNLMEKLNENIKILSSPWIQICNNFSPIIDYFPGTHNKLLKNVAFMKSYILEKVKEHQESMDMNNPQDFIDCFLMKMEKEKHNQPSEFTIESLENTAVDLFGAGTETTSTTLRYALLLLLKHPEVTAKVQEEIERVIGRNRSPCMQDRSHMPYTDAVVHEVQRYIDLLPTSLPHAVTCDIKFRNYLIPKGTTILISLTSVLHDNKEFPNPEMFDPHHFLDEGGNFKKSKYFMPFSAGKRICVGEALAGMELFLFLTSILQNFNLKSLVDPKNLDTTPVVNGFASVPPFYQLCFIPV

Cn1cc(-c2c[nH]c3ncnc(N4CCOCC4)c23)cn1
inactive: outcome [1] | Potency [2] | Potency [3]
active: Potency [4] 23.1 µM

Cc1nc(-c2cccnc2)sc1C(=O)Nc1ccccc1-c1cn2c(CN3CCOCC3)csc2n1
inactive: outcome [1] | Potency [2] | Potency [3] | Potency [4]

C=C1C[C@@]2(O)O[C@@]3(C[C@H]2C(C)C)[C@@H](C)CC[C@@H]13
inactive: outcome [1] | Potency [2] | Potency [3] | Potency [4]

Cc1c(F)cc(C(=O)NC2CC2)cc1-c1ccc(C(=O)NCC(C)(C)C)cn1
inactive: outcome [1] | Potency [2] | Potency [5]

CC(C)c1ccc2c(c1)CCC1[C@](C)(C(=O)O)CCC[C@]21C (some centres not stated)
inactive: outcome [6] | outcome [7] | outcome [8] | outcome [9] | Potency [10] | outcome [11] | outcome [12] | outcome [13] | outcome [14] | Potency [2] | Potency [3] | Potency [4]

Nc1ncnc2c1C(=O)N(c1ccc(C3CCC(CC(=O)O)CC3)cc1)CCO2 (configuration not stated)
inactive: outcome [1] | Potency [5] | Potency [15] | Potency [3] | Potency [4]

CCc1cccc2c3c([nH]c12)[C@@](CC)(CC(=O)O)OCC3
inactive: outcome [1] | Potency [2] | Potency [3] | Potency [4]

O=C(/C=C/C=C/c1ccc2c(c1)OCO2)N1CCCCC1
active: Potency [10] 60.5 µM | Potency [15] 10.7 µM
inactive: outcome [6] | outcome [7] | Potency [16] | outcome [9] | outcome [11] | outcome [12] | outcome [13] | outcome [14] | outcome [1] | Potency [2]

Cc1ncc(Cl)cc1NCc1ccc(C(=O)NC(CC2CCCC2)C(=O)NC2CC2)s1 (configuration not stated)
active: Potency [4] 14.8 µM
inactive: outcome [1] | Potency [2]

CCC(CC)CC1(C(=O)Nc2ccccc2SC(=O)C(C)C)CCCCC1
inactive: outcome [1] | Potency [2] | Potency [5] | Potency [3] | Potency [4]

CC(=O)NC(Cc1c[nH]c2ccccc(=O)c12)C(=O)O (configuration not stated)
inactive: Potency [3]
active: Potency [17] 44.7 µM

C[C@@H]1O[C@@H](O[C@@H]2\C=C/C=C\C=C/C=C\C[C@H](C)OC(=O)/C=C\[C@H]3O[C@@H]3C[C@H](O)C[C@]3(O)C[C@@H](O)[C@@H](C(=O)O)[C@H](C2)O3)[C@H](O)[C@H](N)[C@@H]1O
inactive: outcome [1] | Potency [2] | Potency [3] | Potency [4]

O=C(O)CC1CCC(c2ccc(-c3ccc(Nc4ccc(C(F)(F)F)nc4)cn3)cc2)CC1 (configuration not stated)
inactive: outcome [1] | Potency [2] | Potency [3] | Potency [4]

CC(=O)OC1C(CO)OC(O[C@H]2[C@H](OC(=O)[C@]34CCC(C)(C)C[C@H]3C3=CCC5[C@@]6(C)CC[C@H](O[C@@H]7O[C@H](C(=O)O)[C@@H](O)[C@H](O[C@@H]8OC[C@@H](O)[C@H](O)[C@H]8O)[C@H]7O[C@@H]7O[C@H](CO)[C@H](O)[C@H](O)[C@H]7O)[C@@](C)(C=O)C6CC[C@@]5(C)[C@]3(C)C[C@H]4O)O[C@H](C)[C@H](OC3OC(C)C(OC4OCC(O)C(O)C4O)C(O)C3O)[C@@H]2O)C(O)C1O (some centres not stated)
inactive: activity change, negative = inhibition [2] 4.08% [at 12.4 µM]

Cc1ccccc1-n1nc(-c2c(-c3ccc(F)cc3)nn3c2NC[C@@H](CO)C3)ccc1=O
inactive: outcome [1] | Potency [2] | Potency [5]
active: Potency [15] 6.74 µM

COc1cccc2c1c(O)c(C(=O)N(C)c1ccc(C(F)(F)F)cc1)c(=O)n2C
inactive: outcome [1] | Potency [2] | Potency [5] | Potency [3] | Potency [4]

CC(=O)O[C@H]1C[C@@]2(C)[C@@H](CC[C@H]3[C@@]4(C)C=CC(=O)[C@@H](C)[C@@H]4[C@H](OC(C)=O)C(=O)[C@@]32C)/C1=C(\CCC=C(C)C)C(=O)O
active: Potency [16] 20.9 µM | Potency [10] 30.5 µM
inactive: outcome [6] | outcome [7] | outcome [8] | outcome [9] | outcome [11] | outcome [13] | outcome [14] | Potency [2] | Potency [3]

C/C=C(\C)C(=O)OC1C(C)C2(O)C3C=C(C)C(=O)C3CC(CO)=CC2C2C(C)(C)C12OC(C)=O (configuration not stated)
inactive: Potency [2]

CC(C)=CCc1c(O)cc2oc3cc(C)cc(O)c3c2c1C
inactive: Potency [2]

CCC(C)/C=C(C)/C=C/C1=CC2=C(Cl)C(=O)C(C)(O)C(=O)C2(O)C(OC)O1 (configuration not stated)
inactive: Potency [2]

COc1ccc2[nH]c(S(=O)Cc3ncc(C)c(OC)c3C)nc2c1 (configuration not stated)
inactive: outcome [1] | Potency [2] | Potency [3]

N#Cc1ccc(C2CCCc3cncn32)cc1 (configuration not stated)
inactive: outcome [1] | Potency [2] | Potency [3] | Potency [4]
active: Potency [5] 17.5 µM

CC(C)N(CCCNC(=O)Nc1ccc(C(C)(C)C)cc1)C[C@H]1O[C@@H](n2ccc3c(N)ncnc32)[C@H](O)[C@@H]1O
inactive and 18.6 µM (active): Potency [4]
inactive: outcome [1] | Potency [2] | Potency [3]
